An excerpt weighted towards active compounds, which were near 2.4% of everything screened.
ADAM10 inh = inhibits human ADAM10 | O14672 | recombinant ADAM10, EDANS/DABCYL FRET peptide cleavage, 3 h | inhibition, % at 7 µM | 0.62% of 370,000 active | AID 720582;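 active = inhibition above a per-campaign cutoff equal to the mean of compounds falling between control-based bounds plus 3 SD, cut at about 20% in these data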;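 also: 0% = DMSO wells while the 100% control is not disclosed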
APOBEC3G inh = APOBEC3G (human) deaminase inhibition; Q9HC16; 0.28% of 330,000 active; AID 493012; recombinant A3G, ssDNA deamination FAM/TAMRA fluorescence; inhibition, % at 20 µM;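 active = inhibition of at least 40% at 20 µM, with no more than 30% in the related APOBEC3A deaminase screen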;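 also: plate controls were DMSO wells with A3G for no effect and wells lacking A3G enzyme for full effect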
Target sequence (Q9HC16 whole entry, looked up): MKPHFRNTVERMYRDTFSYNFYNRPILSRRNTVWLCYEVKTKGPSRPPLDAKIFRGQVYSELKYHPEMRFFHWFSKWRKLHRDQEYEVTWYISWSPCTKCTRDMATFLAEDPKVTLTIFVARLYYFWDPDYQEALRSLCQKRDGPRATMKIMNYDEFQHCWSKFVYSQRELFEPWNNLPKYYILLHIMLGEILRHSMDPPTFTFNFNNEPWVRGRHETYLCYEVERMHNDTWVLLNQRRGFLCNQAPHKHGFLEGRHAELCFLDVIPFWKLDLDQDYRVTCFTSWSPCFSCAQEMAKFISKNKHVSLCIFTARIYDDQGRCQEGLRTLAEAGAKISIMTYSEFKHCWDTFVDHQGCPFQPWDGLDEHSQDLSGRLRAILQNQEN
ADAM17 inh = inhibits human ADAM17. recombinant ADAM17, EDANS/DABCYL FRET peptide cleavage. inhibition, % at 6.95 µM. 0.83% of 370,000 active. AID 720648;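 active = inhibition above the mean of compounds lying between control limits plus 3 SD, set per campaign, cut at about 8.5% in these data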;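 also: 0% = DMSO-only wells as the low control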
APOBEC3A inh = inhibitors of human APOBEC3A DNA deaminase | P31941 | recombinant A3A, FAM/TAMRA ssDNA deamination fluorescence | inhibition, % at 20 µM | 0.41% of 330,000 active | AID 493011;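 active = at least 40% inhibition at 20 µM here, with at most 30% in a related deaminase screen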;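 also: plate controls were A3A with DMSO for no effect and wells lacking A3A enzyme for full effect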
Target sequence (P31941 whole entry, looked up): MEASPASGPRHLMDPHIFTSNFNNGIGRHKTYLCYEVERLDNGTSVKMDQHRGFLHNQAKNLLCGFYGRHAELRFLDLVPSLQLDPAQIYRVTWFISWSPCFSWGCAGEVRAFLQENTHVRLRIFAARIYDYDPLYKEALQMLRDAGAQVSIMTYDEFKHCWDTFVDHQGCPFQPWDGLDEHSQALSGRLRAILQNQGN
NRP1-CendR mod = alters CendR peptide binding to human NRP-1 | AID 602438 | FAM-RPARPAR peptide binding to NRP-1, fluorescence polarization | inhibition, % at 25 µM | 0.85% of 360,000 active;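 active = inhibition or corrected inhibition above about 18%, plus a signal ratio from 0.5 to 1.5, limit read from the data, passing the limit was not always enough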
APOBEC3G confirm = APOBEC3G (human) deaminase inhibition, confirmed; 72% of 890 active; shares compounds with APOBEC3G inh; inhibition, % at 20 µM; recombinant A3G ssDNA deaminase, UDG/FAM-TAMRA fluorescence;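 active = inhibition reaching a set limit in any replicate at 20 µM, the limit being 80% of the first screen's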
UDG ctr A3G = E. coli UDG inhibition in APOBEC3G counter-screen; shares compounds with APOBEC3G inh; UDG counterscreen, FAM/TAMRA oligo fluorescence; inhibition, % at 20 µM; 710 tested, under 10 active; AID 504715;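 active = compounds giving 40% or more inhibition at 20 µM in any one of the three replicates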;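 also: plate controls were DMSO wells with UDG and oligo for no effect and DMSO wells lacking both for full effect; inhibitors lower the FAM signal released by uracil excision and alkaline cleavage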
Active calls of the source: *; i = inactive; · = no result shown; + = active, no number.

SMILES	ADAM10 inh	APOBEC3G inh	ADAM17 inh	APOBEC3A inh	NRP1-CendR mod	APOBEC3G confirm	UDG ctr A3G
O=C(N/N=C/c1ccccn1)c1cc(C2CC2)[nH]n1	0.5	7.5	-3.8	7.4	-8.9	·	·
CC[C@@]1(c2cccc(Cl)c2)C(=O)N(C(=O)OC(C)C)N1C(=O)OC(C)C	-7.0	·	-0.2	·	·	·	·
Cc1ccc(C)c(Cn2cnc3c(cnn3C(C)(C)C)c2=O)c1	11.0	57.9*	-2.7	1.1	0.5	0.3	·
CCOCCCN(Cc1cc2cc(C)cc(C)c2[nH]c1=O)C(=O)N(CC)CC	-24.9	0.0	-6.8	0.4	4.0	·	·
Cc1ccsc1-c1n[nH]c(=S)n1CC(C)C	1.6	44.2*	2.9	-3.1	9.4	89.6*	-2.3
COc1ccccc1/C=C/C=N/NC(=O)c1cc(-c2ccco2)[nH]n1	-29.9	63.6*	-12.7	25.5	-43.1	21.4*	-2.5
CN(C(=O)CCc1cn(C)c2ccccc12)c1ccc(Oc2cccnc2)cc1	3.1	·	0.3	·	·	·	·
COc1ccc(-c2nc(=S)[nH][nH]2)cc1	-3.9	61.9*	-3.6	-2.9	-3.6	94.6*	-3.7
CCOC(=O)c1cc(-c2ccc(OC)cc2)nn1-c1ccccc1C(=O)O	11.1	63.2*	4.5	27.3	-15.2	41.3*	-3.4
Cc1ccc(-n2c(CCc3nc4ccccc4[nH]3)n[nH]c2=S)cc1	7.4	52.3*	-1.7	4.2	11.0	27.1	·
Cc1ccc(OCc2nnc(SCC(=O)Nc3ccc(S(=O)(=O)Nc4cc(C)nc(C)n4)cc3)n2Cc2ccco2)cc1	-8.8	·	3.0	·	·	·	·
C[C@H](O)[C@@H]1CN2CCc3c([nH]c4c(-c5ccc6c(c5)OCO6)cccc34)[C@@H]2C[C@@H]1N(C)C(=O)c1ccccc1F	-4.0	·	-0.7	·	·	·	·
CCN(CC)C(=O)c1[nH]cnc1C(=O)N[C@@H](C)C(=O)OCc1ccccc1	-4.9	-5.8	-5.5	1.2	16.1	·	·
COC1=C[C@H](C(=O)NCc2ccccn2)[C@H](C)[C@@H](c2ccccc2)CC1=O	-11.3	·	-5.2	·	·	·	·
N#CC1(NC(=O)COc2cc(F)ccc2[N+](=O)[O-])CCCCC1	-0.7	-4.6	2.5	-1.3	1.6	·	·
COc1ccccc1N1CCN(C(=O)c2ccc3c(c2)nc(C)n3-c2cc(OC)c(OC)c(OC)c2)CC1	-2.2	·	-3.0	·	·	·	·
O=C(NCCCN1CCOCC1)c1sc2cc([N+](=O)[O-])ccc2c1Cl	·	58.3*	·	-8.6	0.0	84.7*	-2.2
COC(=O)C1=C(C)N(C)C(=NCc2ccc(OC)cc2)NC1c1cccc(Cl)c1 (stereo not given)	-5.0	·	0.5	·	·	·	·
COCCCn1c(=NC(=O)c2ccccc2)c(C#N)cc2c(=O)n3cccc(C)c3nc21	i	45.6*	-416.6	-3.9	-6.2	1.0	-4.8
C=CCN1[C@@H](CC(C)C)COc2cc(N3CCSCC3)ccc2S1(=O)=O	0.6	·	-2.2	·	·	·	·
COC(=O)C(C)Sc1n[nH]c(=S)s1 (stereo not given)	10.6	83.9*	3.8	-3.1	-11.2	84.3*	6.2
COC(=O)/C=C1\SC(N2CCOCC2)=C(c2ccc(OC)cc2)C1=O	4.2	55.3*	5.0	4.2	3.6	20.1*	-2.8
CCCC[C@H]1C2CC(OC(=O)NCc3ccc(Cl)cc3)C(C2)[C@H]2CCCCN21 (stereo not given in full)	3.5	·	-1.8	·	·	·	·
COc1cccc(C(=O)N[C@H](C(=O)N2CCC[C@H]2C(=O)NC2CCCC2)c2ccccc2)c1	-7.6	·	-5.0	·	·	·	·
CCOC(=O)Cc1csc(-n2sc3ccccc3c2=O)n1	1.2	81.4*	2.0	0.3	-19.7	84.0*	3.2
SMILES	ADAM10 inh	APOBEC3G inh	ADAM17 inh	APOBEC3A inh	NRP1-CendR mod	APOBEC3G confirm	UDG ctr A3G
O=C(CSc1nnc(-c2cccc(Cl)c2)n1Cc1ccco1)c1ccc(F)cc1	3.9	·	3.9	·	·	·	·
Cc1nnsc1C(=O)NNc1ccc(C(C)(C)C)cc1	-5.1	52.6*	-3.6	-0.6	2.0	17.8	-1.7
C/C(=N\Nc1ccccc1C)c1cccnc1	-1.9	60.8*	-3.6	-5.4	4.7	12.1	0.8
CN1CCC(N(C)C(=O)c2cc(S(=O)(=O)N(C)c3ccccc3)ccc2Cl)CC1	-2.9	-6.7	-2.0	-4.0	-6.1	·	·
CC(=O)O[C@@H]1CCC[C@@]2(C(=O)Nc3ccccc32)[C@H]1NC(=O)C(C)C	-2.9	·	-1.0	·	·	·	·
CCc1cc2cc(C)cc(C)c2[nH]c1=S	-1.9	49.1*	-1.9	2.2	5.7	+	-2.9
O=C(O)CC(Sc1n[nH]c(=S)s1)C(=O)O (stereo not given)	12.1	43.8*	-1.5	0.7	0.8	60.0*	2.7
CSc1nc(=NC(C)=O)ss1	4.9	50.6*	0.9	-1.7	0.9	42.8*	-0.4
CCOC(=O)N1CCN(c2ccnc3cc(Cl)ccc23)CC1	-26.6	57.9*	-12.7	-0.8	1.2	-59.4	-3.0
CCn1c(SCC(=O)N2CCCC2)nc2ccccc2c1=O	0.6	-6.2	-5.9	-2.8	4.4	·	·
Cc1ccc(C)c(NC(=O)CN(C)C(=O)c2ccc(-n3cncn3)c([N+](=O)[O-])c2)c1	-3.6	68.9*	-2.8	-4.1	10.7	-8.4	-0.8
O=c1c2ccccc2sn1-c1ccc(F)cc1	0.4	85.8*	-0.8	1.1	4.7	79.8*	-2.3
Cc1ccc(C(=O)N2O[C@]34C=C[C@]25C[C@@H](O)CC[C@]5(C)C3CC[C@]2(C)[C@@H]([C@H](C)/C=C/[C@H](C)C(C)C)CC[C@H]24)cc1 (stereo not given in full)	-4.6	·	-1.5	·	·	·	·
Cc1ccc(NC(=O)c2cc(=O)[nH]c3ccc(S(=O)(=O)N4CCOCC4)cc23)cc1	-0.4	-6.9	-1.6	-3.3	4.9	·	·
COc1ccc(-c2nc(=S)[nH][nH]2)cc1OC	-6.7	61.1*	-5.6	-14.7	-3.7	93.2*	1.6
Cc1cc(C)n2c(=S)[nH]nc2n1	6.4	91.8*	0.4	-2.6	-1.6	90.3*	-4.1
S=c1[nH]nc(-c2ccccc2)n1C1C=CCCC1 (stereo not given)	8.7	42.1*	1.4	-0.5	-1.5	79.4*	-1.5
Cc1cc(CNC(=O)CC2C(=O)NCCN2CC(C)(C)C)nn1C (stereo not given)	-12.8	-1.7	-7.2	-3.2	12.1	·	·
Cc1nnc(SCC(=O)Nc2cccc(S(N)(=O)=O)c2)n1-c1ccccc1	-7.5	-5.2	-7.6	-1.3	8.5	·	·
Cc1ccc(-c2cc(C(=O)NN=Cc3cccc4ccccc34)[nH]n2)cc1C	6.7	·	2.0	·	·	·	·
Fc1ccccc1-n1[nH]nnc1=S	-2.4	51.8*	-0.4	1.5	-8.3	15.0*	-2.7
CC(C)Cn1c(-c2ccc(Br)o2)n[nH]c1=S	-0.3	40.6*	0.8	-3.5	-8.2	75.9*	-3.9
O=C(CC(c1ccc(F)cc1)c1ccco1)Nc1nccs1 (stereo not given)	3.6	52.9*	4.1	1.7	3.6	0.1	·
O=C1N(CC[C@@H](O)c2ccccc2)CCC12CCC(c1ccccc1)CC2 (stereo not given in full)	5.0	·	1.5	·	·	·	·
COC(=O)c1ccc(CSc2n[nH]c(=S)s2)o1	-5.8	49.9*	-3.2	0.3	0.4	59.2*	2.6

Bioassay records (PubChem BioAssay)
